# This is a sample that favours compounds with a hit; in the whole collection about 4.2% have one here.
# ssDAF12 agonist: S. stercoralis DAF-12 nuclear receptor activators, primary screen, cell-based, luminescence, HEK293, GRIP1 co-expression, lit1-tk-luc; HEK293 ssDAF-12/GRIP1 lit1-tk-luc reporter; % of 3 µM dafachronic acid response; 370,000 tested, 1% active; AID 652126, 2013; activation, % at 6.8 µM;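 active = activation above the mean over all tested compounds plus 3 SD, cut at about 0.9% in these data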;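 also: 0% = DMSO-only wells and 100% = 3 µM delta7-dafachronic acid wells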
# hgDAF12 agonist: H. glycines DAF-12 receptor agonists, primary screen, cell-based, luminescence, HEK293, GAL4 fusion, UAS-luciferase; AID 687014, 2013; activation, % at 6.8 µM; HEK293 GAL4-hgDAF12 UAS-luciferase reporter, agonist luminescence; normalized to butyrate control; 370,000 tested, 1.8% active; Nuclear hormone receptor DAF-12 (Heterodera glycines), GAL4 fusion;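 active = activation above a cutoff set at the mean of all screened compounds plus 3 SD, cut at about 10% in these data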;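 also: 0% = DMSO wells and 100% = sodium butyrate wells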
# hcDAF-12 act: H. contortus DAF-12 nuclear receptor activators, primary screen, cell-based, luminescence, HEK293, lit1-tk-luc reporter | AID 652067, 2013 | 370,000 tested, 1.4% active | HEK293 hcDAF-12 lit1-tk-luc reporter; 0% DMSO, 100% Δ7-dafachronic acid | activation, % at 6.8 µM;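 active = activation above the mean of all tested compounds plus 3 SD, cut at about 5.5% in these data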;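 also: 100% = response to 3 µM Δ7-dafachronic acid high control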
# SMARCA2 act: SMARCA2 (BRM) function activators, primary screen, cell-based, luminescence, high throughput. activation, % at 9.1 µM. 370,000 tested, 1% active. MG213 cells, MMTV-luciferase reporter, dexamethasone, overnight. AID 652017, 2013; in the data active = activation above about 7.8%;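 also: 0% = vehicle wells and 100% = reference activator wells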
# DAX1 StAR inh: DAX1 (NR0B1) inhibitors on StAR promoter, primary screen, cell-based, luminescence, SF-1 (NR5A1), full-length DAX-1. 370,000 tested, 1.1% active. inhibition, % at 6.8 µM. HEK293T StAR-luciferase reporter, SF-1/DAX-1 repression relief;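 active = inhibition above the mean over all tested compounds plus 3 SD, cut at about 3.6% in these data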;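 also: 0% = DAX-1 cells with DMSO and 100% = cells lacking DAX-1 with DMSO; higher inhibition means more luminescence from relief of DAX-1 repression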
# SMARCA2 conf: SMARCA2 (BRM) function activators, confirmation, cell-based, luminescence, triplicate. shares compounds with SMARCA2 act. MG213 cells, MMTV-luciferase with dexamethasone, overnight; MG213 cells expressing E1A, Rb sequestered; DMSO wells 0%, reference activator 100%. activation, % at 9.1 µM. 3,500 tested, 30% active;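 active = activation above its plate's cutoff, the mean activation of tested wells plus 3 SD, cut at about 7.9% in these data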
# VP16 Luc act: GAL4-VP16 luciferase reporter activation, counter-screen for SMARCA2 (BRM) activator project, cell-based, pG5luc, luminescence, high throughput; shares compounds with SMARCA2 act; HEK293 GAL4-VP16 pG5luc reporter; scaled: DMSO wells 0%, SAHA wells 100%; activation, % at 9.1 µM; 3,500 tested, 41% active;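 active = activation above the solvent-only control well mean plus 3 SD, averaged across control plates, cut at about 5.2% in these data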
# * marks the source's active call; other numbers are inactive results; . = not tested or not shown.
SMILES,ssDAF12 agonist,hgDAF12 agonist,hcDAF-12 act,SMARCA2 act,DAX1 StAR inh,SMARCA2 conf,VP16 Luc act
Cc1ccc(-c2csc(NC(=O)CSc3nc4ccccc4c(=O)n3CCCN(C)C)n2)cc1,-1,13*,1,10*,1,7,1
O=C(CSc1nnc(SCc2cccc3ccccc23)s1)Nc1ccc(S(=O)(=O)Nc2nccs2)cc1,-1,3,-1,-6,2,.,.
N#C/C(=C(/O)c1cccs1)c1nc2ccccc2[nH]1,-1,3,0,-2,0,.,.
Oc1ccc(-c2csc(Nc3ncccn3)n2)c(O)c1,0,25*,0,9.4*,2,11*,10*
C=COC(=O)CSc1nc(-c2cccs2)ccc1C#N,0,4,2,8.3*,3,6,9.3*
CS(=O)(=O)Nc1ccc(-c2cn3cccnc3n2)cc1,-1,3,2,0,0,.,.
O=C(NCc1ccc(Cl)cc1)c1ccc(CSc2nc3ccncc3[nH]2)cc1,-1,0,-2,-5,-1,.,.
CCCN1C(=O)c2ccc(C(=O)Nc3nccs3)cc2C1=O,-2,0,-1,2,0,.,.
COC(=O)[C@]12C[C@H](CC(=O)NCCC(C)C)C(=O)N(Cc3ccc(Cl)cc3Cl)C1=C[C@H](C(C)(C)C)O[C@@H]2C,-1,-1,-1,-4,-1,.,.
O=c1cnnc(SCCc2ccccc2)[nH]1,-1,4,-1,8.2*,-1,-1,1
COc1ccc([C@H]2CC(=O)C[C@@H](CCn3cc(C)nn3)O2)cc1,-1,-2,-2,7,0,.,.
CCn1c(C)cc(/C=C2/SC(=S)N(CC(=O)O)C2=O)c1C,-1,3,-1,0,1,.,.
CN(C)C(=O)N1CCN(c2nc(-c3ccccc3)cs2)CC1,-1,10,0,11*,1,4,5.9*
O=C(O)C/C(=C\c1ccc(Cl)cc1)c1nc2ccccc2o1,-1,3,2,1,0,.,.
O=C(CCOc1ccccc1F)N1CCN(c2ccccc2O)CC1,-1,4,0,10*,0,5,9.1*
CCOC(=O)C1CCN(C(=O)c2cc3ccc(OC)cc3[nH]2)CC1,0,2,3,1,1,.,.
Cc1c(Cl)cnc(NC(=O)COC(=O)CCc2nc3ccccc3s2)c1Cl,-1,5,0,9.3*,0,-2,0
CCn1cc(C(=O)N2CCCC(N3CCN(c4ccccc4C)CC3)C2)cn1 (stereo unspecified),-1,1,-1,12*,0,-4,1
Nc1cc(=O)[nH]c(=S)n1-c1ccccc1,-1,-1,-1,-2,0,.,.
CSc1nsc(NC(=O)OCc2ccc(Cl)cc2)n1,-1,2,-1,-1,0,.,.
COc1cc(OC)c(C(=O)O/N=C(\N)c2ccccc2)cc1OC,-1,6,-2,8.6*,0,3,2
O=C1NC(=Nc2ccc3ccccc3c2)S/C1=C/c1ccco1,2.0*,7,4,10*,0,6,4
O=S(=O)(NCCc1csc(-c2cccnc2)n1)c1cccs1,-1,-2,-1,-3,0,.,.
CC(=O)NC(=O)c1ccc(-c2ccc(Cl)cc2)o1,-1,1,-1,8.5*,0,7,4
CCOc1ccc(NC(=O)c2ccccc2CO)cc1,-1,7,0,4,2,.,.
SMILES,ssDAF12 agonist,hgDAF12 agonist,hcDAF-12 act,SMARCA2 act,DAX1 StAR inh,SMARCA2 conf,VP16 Luc act
CN(C)CCCn1c2c3ccccc3ccc2c2oc(=O)c3ccccc3c21,-1,0,0,12*,-3,54*,3
COc1ccc(/C=N/Nc2ccc([N+](=O)[O-])cc2)cc1Cn1cc([N+](=O)[O-])cn1,-1,-1,-1,3,0,.,.
c1ccc(-c2ccc(-c3ccncn3)cc2)cc1,0,12*,0,9.1*,2,5,7.6*
COc1ccc(CN2CCNC(=O)C2CC(=O)O)cc1OC (stereo unspecified),-1,2,-1,12*,1,-1,0
O=C(c1cc(-c2ccc(F)cc2)nc2ccccc12)N1CCC1,-1,1,-1,-2,0,.,.
Cc1ccc(O)c(NC(=O)c2noc(C(C)C)c2[N+](=O)[O-])c1,-1,5,2,9.0*,0,6,1
CC(C)c1c(C(=O)Nc2ccccc2)c(-c2ccccc2)c(-c2ccc(F)cc2)n1CC[C@@H](O)C[C@@H](O)CC(=O)O,.,-1,.,17*,.,13*,-1
CC(=O)c1ccc(N2CCN(S(=O)(=O)c3ccc4c(c3)C(Cl)(Cl)C(=O)N4)CC2)cc1,-1,-2,-1,10*,1,4,1
O=C(N/N=C/C(Br)=C\c1ccccc1)c1cccs1,0,9,4,18*,2,7,11*
COC(=O)c1cccc(NC(=O)Cn2cnc3ccccc3c2=O)c1,-2,-2,0,13*,-1,-5,-3
NC(=O)Cc1nc(-c2ccc(Br)cc2)cs1,-1,3,-3,3,1,.,.
O=C(NCC1CCCN1S(=O)(=O)c1cccs1)c1ccccc1F (stereo unspecified),-1,-1,0,8.4*,3,-5,2
CCCC(=O)OC[C@H]1CN(C2CCCC2)S(=O)(=O)c2c(Oc3ccccc3)cccc2O1,-1,0,-1,3,0,.,.
O=C1C2C3C=CC(C4CC34)C2C(=O)N1/N=C/c1ccc([N+](=O)[O-])s1 (stereo unspecified),-1,6,-1,-2,0,.,.
O=C(Nc1ccc(C(O)(C(F)(F)F)C(F)(F)F)cc1)c1ccc(F)cc1Cl,-1,5,-1,.,.,.,.

# Bioassay records: PubChem BioAssay, The Scripps Research Institute Molecular Screening Center
